# Measurements taken from PubChem BioAssay AID686979 (National Center for Advancing Translational Sciences (NCATS), 2013).
# Where “and” joins values, the source holds several entries; their conditions need not be identical. Equal values may be shown once. In all, about 420,000 compounds went through this assay and about 50,000 (12%) were called active. About 26% were inconclusive and are not listed. This excerpt belongs to a sample that is enriched for actives. Unmarked numbers belong to inactive results. Calls follow the shape of the dose curve; as a rule, active = well fitted inhibition curve with a large enough effect; inconclusive = small, poorly fitted or top-dose-only effect; inactive = flat fitted curve, though single readings scatter.
# Test: qHTS for Inhibitors of human tyrosyl-DNA phosphodiesterase 1 (TDP1): qHTS in cells in presence of CPT; also: nearly all actives have a fitted effect of over 55% in size
# Conditions: chicken DT40 Tdp1-/-;hTDP1 cells + 20 nM CPT, ATP luminescence, 48 h; series mostly up to 46.2 µM; activity change, negative = growth inhibition: at the top concentration
# Outline: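 Cell growth measured by CellTiter-Glo luminescence after a minimum 48 h, 37 C compound exposure with 20 nM CPT in Tdp1-knockout DT40 cells stably expressing hTDP1, seeded 400/well; qHTS titration format.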
# % is scaled to controls: 0 for no effect and ±100 for the full control effect; potency is read from the fitted curve at half-maximal effect.
SMILES,"activity change, negative = growth inhibition",Potency
COc1ccc(NC(=O)N2CCCn3nc(C)cc32)cc1OC,9.85%,–
COc1ccccc1-n1nnnc1S(=O)(=O)Cc1ccc(Cl)cc1,–,5.8 µM (active)
COC(=O)c1ccc(C2CC(=O)Nc3cc(OC)c(OC)cc32)cc1 (configuration not stated),-2.88%,–
CSc1ncc(Sc2ccccc2)c(C(=O)O)n1,-2.14%,–
O=C(CCN1Cc2ccccc2OC(c2ccccc2)C1)N[C@@H]1CS(=O)(=O)C[C@H]1O (some centres not stated),2.04% [at 9.04 µM],–
Cc1ccc(-c2cc(C(=O)Oc3ccccc3Cl)no2)cc1C,-4.37%,–
Cc1cccc(NC(=O)C2CCCN(C(=O)Nc3ccc(F)cc3)C2)c1C (configuration not stated),-26.8%,–
Cc1ccc(NC(=O)CN2CCC(C(N)=O)CC2)cc1[N+](=O)[O-],-17.2%,–
CCn1c(Cc2ccccc2)nnc1SCc1nc2ccccc2c(=O)[nH]1,-18.4%,–
CCOC(=O)C1=C(CN2CCc3ccccc32)NC(=O)NC1c1cccc([N+](=O)[O-])c1 (configuration not stated),–,14.1 µM (active)
Cc1cccc(C(=O)NCC(=O)OCC(=O)N2CC3(C)CC2CC(C)(C)C3)c1 (configuration not stated),1.66%,–
Cn1c(=O)c2c(SCC(=O)N3CCc4ccccc43)nc(-c3ccc(Cl)cc3)nc2n(C)c1=O,-2.75%,–
COc1ccc(NC(=O)CCNC(=O)Cn2cnc3sc4c(c3c2=O)CCCC4)cc1OC,-5.97%,–
CCCCNS(=O)(=O)CCNCc1ccccc1OC,-6.55%,–
CC(C)(C)n1nnnc1C(c1ccccc1F)N1CCN(C(=O)c2ccco2)CC1 (configuration not stated),1.87%,–
CCN(CCCNC(=O)CCn1c(=O)[nH]c2ccsc2c1=O)c1ccccc1,6.83%,–
COc1cc(Cl)c(NC(=O)CC(C)S(=O)(=O)c2cc3c(cc2C)NC(=O)CO3)c(OC)c1 (configuration not stated),-13.4%,–
O=C(CN(C(=O)c1csnn1)c1ccc(Br)cc1)NC1CCCC1,3.35%,–
CCOC(=O)N1CCC(N2CCOc3ccc(CN4CCC(O)(c5cccnc5)CC4)cc3C2)CC1,7.91%,–
Cc1ccc2oc(=O)c3cnn(CC(=O)NCc4ccccc4Cl)c3c2c1,13.6%,–
CC1CN(S(=O)(=O)c2cccc(C(F)(F)F)c2)CN1C(=O)N1CCOCC1 (configuration not stated),15.4%,–
COC(=O)c1c(-c2ccsc2)oc2ccc(-c3cc(OC)c(OC)c(OC)c3)cc12,–,18.4 µM (active)
COc1ccc(-c2nnc(SC(=O)N3c4ccccc4Sc4ccccc43)o2)cc1,–,8.2 µM (active)
CC(C)N(Cc1nnc(-c2ccc(Cl)cc2)o1)C(=O)C1=COCCO1,–,9.2 µM (active)
COC(=O)C1=C(Nc2ccc(OC)cc2)C=C(C)C(C(=O)OC)C1c1ccc(C)cc1 (configuration not stated),–,16.4 µM (active)
CCOc1ccc(-c2n[nH]c(C)c2-c2ccccn2)c(O)c1,-18.7%,–

SMILES,"activity change, negative = growth inhibition",Potency
CCOc1ccc(N(CC)C(=O)C2CCN(S(=O)(=O)c3cccc4nonc34)CC2)cc1,-25.8%,–
Cc1ccc(NC(=O)COC(=O)CN2CCCCCC2=O)c(C)c1,-11.8%,–
COc1ccc(CNC(=O)CSc2n[nH]c(N)n2)cc1OC,-5.36%,–
Cc1c(Cl)cccc1NC(=O)CCC(=O)N/N=C/c1ccco1,-12.2%,–
Cc1ccc(C2(C)NC(=O)N(CC(=O)Nc3ccccc3C(=O)N3CCCCC3)C2=O)cc1 (configuration not stated),-13.5%,–
CCOC(=O)c1c(NC(=O)c2cccs2)sc(C)c1C,6.74%,–
CCOc1ccc(OCC)c(NC(=O)CCS(=O)(=O)c2ccc(C)cc2)c1,-26.2%,–
O=C(O)C1CCN1C1CCCCC1 (configuration not stated),1.27%,–
CC(NCCc1ccc(S(N)(=O)=O)cc1)C(=O)NCc1ccccc1 (configuration not stated),-21.1%,–
COc1ccc(S(=O)(=O)N2CCN(CC(=O)N3c4ccccc4CC3C)CC2)cc1OC (configuration not stated),0.557%,–
O=C(NCCc1ccccc1)Oc1ccc(Cl)cc1,-2.55%,–
CCN(CC)S(=O)(=O)c1ccc(OC)c(NC(=O)CCc2c(C)noc2C)c1,1.45%,–
O=C(CC1SC(N2CCCC2)=NC1=O)Nc1ccc(C(=O)NCCc2ccc(F)cc2)cc1 (configuration not stated),-11.2%,–
O=C(O)CSc1ccc(S(=O)(=O)N2CCCC2)cn1,5.59%,–
CC(=O)N1c2ccc(S(=O)(=O)N3CCCC(C(=O)Nc4cccc(F)c4)C3)cc2CC1C (configuration not stated),–,11.6 µM (active)
Fc1ccc(/C=N/Nc2nc(-c3cccnc3)nc3ccccc23)cc1,–,20.6 µM (active)
CC(=O)c1cccc(NC(=O)c2ccncc2)c1,-9.21%,–
Cc1ccc(Nc2c(-c3ccc(C)s3)nc3ccccn23)cc1,–,16.4 µM (active) and 20 µM (active)
O=C(NCc1ccccc1Cl)C(=O)NCC1CCCN1S(=O)(=O)c1cccs1 (configuration not stated),-14.6%,–
COc1ccc(-c2csc(C(O)c3cccc(Cl)c3)n2)cn1 (configuration not stated),–,16.4 µM (active)
CCOc1ccc(NS(=O)(=O)c2ccc(N)cc2)nn1,-8.34%,–
CC(C)(C)c1ccc(C(=O)NCc2ccco2)cc1,-21.9%,–
O=C(NC1(C(F)(F)F)NC(=O)N(C2CCCCC2)C1=O)c1ccco1 (configuration not stated),29.4%,–
O=C(CCNS(=O)(=O)c1ccccc1)NCCSc1ccc(Br)cc1,-23%,–
COC(=O)C1NN=C(C(=O)c2ccc(Br)cc2)C1c1cccc(Br)c1 (configuration not stated),6.78%,–
CC(C)=CCN1CCC2(CCc3ccccc32)CC1,–,11.6 µM (active)
